About 79,000 compounds went through this panel and 15% of them were active in at least one assay; those are over-represented in the sample as a whole. A number with no mark means an inactive call. Calls of active or inactive are those of the source. Cut-off read from the data, not from the text of the source: active = growth inhibition above about 70%; inactive = the rest.
Experiments:
[1] = NCI Yeast Anticancer Drug Screen. Data for the rad52 strain (AID 147);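 note: 0% = growth of vehicle-treated control cultures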; details: S. cerevisiae rad52 mutant growth inhibition, hits give high values
Method in brief: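 Screen used a yeast mutant impaired in DNA repair. After compound exposure, growth was measured. Values reflect inhibition compared with vehicle-treated cells.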

[2] = NCI Yeast Anticancer Drug Screen. Data for the wt1 strain (AID 149);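 note: 0% = growth of vehicle-treated wt1 cultures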; details: S. cerevisiae wt1 strain (SPY 50644) growth inhibition, hits give high values
Method in brief: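 The wt1 strain was treated with compounds, and growth was compared with vehicle-treated cultures to give inhibition.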

[3] = NCI Yeast Anticancer Drug Screen. Data for the mgt1 strain (AID 153); details: S. cerevisiae mgt1 mutant growth inhibition, hits give high values
Method in brief: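 Genetically defined yeast (mgt1) treated with compound; inhibition of growth expressed against vehicle-treated controls.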

[4] = NCI Yeast Anticancer Drug Screen. Data for the rad50 strain (AID 155);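 note: 0% = growth of vehicle-only cultures of the same strain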; details: S. cerevisiae rad50 strain growth inhibition, hits give high values
Method in brief: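 Cells are treated with compound, grown, and their growth is then scored against vehicle-only cultures of the same repair-deficient yeast strain.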

[5] = NCI Yeast Anticancer Drug Screen. Data for the mec2-1 strain (AID 157); details: S. cerevisiae mec2-1 strain, hits give high values
Method in brief: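 Readout is yeast growth inhibition, normalised to vehicle-treated controls, in the mec2-1 strain exposed to compound.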

[6] = NCI Yeast Anticancer Drug Screen. Data for the rad14 strain (AID 159);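 note: 0% = growth of vehicle-treated control cultures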; details: S. cerevisiae rad14 strain growth inhibition, hits give high values
Method in brief: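 Readout: yeast growth inhibition, referenced to vehicle-only cultures. Strain bears a defined alteration in DNA damage repair.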

[7] = NCI Yeast Anticancer Drug Screen. Data for the sgs1 mgt1 strain (AID 161);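 note: 0% = growth of cultures given vehicle only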; details: S. cerevisiae sgs1 mgt1 strain, hits give high values
Method in brief: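 Growth of a repair-deficient yeast mutant was monitored after compound treatment and expressed as inhibition relative to vehicle-treated cultures.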

[8] = NCI Yeast Anticancer Drug Screen. Data for the CLN2oe strain (AID 163);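 note: 0% = growth of vehicle-only control cultures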; details: S. cerevisiae CLN2oe strain, hits give high values
Method in brief: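 Values reflect how much compound exposure reduced yeast growth, referenced to vehicle-exposed cells. Assay organism is a strain with a defined genetic change affecting cell-cycle control.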

[9] = NCI Yeast Anticancer Drug Screen. Data for the cln2 rad14 strain (AID 165);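 note: 0% = growth equal to vehicle treated cultures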; details: S. cerevisiae cln2 rad14 strain, hits give high values
Method in brief: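 Relative to vehicle controls, growth inhibition of compound-treated cln2 rad14 yeast was recorded.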

[10] = NCI Yeast Anticancer Drug Screen. Data for the bub3 strain (AID 167); details: S. cerevisiae bub3 mutant strain, hits give high values
Method in brief: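 Part of a panel of yeast mutants defective in DNA damage repair or cell cycle regulation. Each strain is grown with compound, and inhibition is calculated relative to solvent-treated cultures.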

[11] = NCI Yeast Anticancer Drug Screen. Data for the wt2 strain (AID 169);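 note: 0% = growth of vehicle-treated yeast cultures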; details: S. cerevisiae wt2 strain growth inhibition, hits give high values
Method in brief: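 Values express reduction in yeast growth under compound treatment, referenced to vehicle-treated cells.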

[12] = NCI Yeast Anticancer Drug Screen. Data for the mlh1 strain (AID 171);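 note: 0% = growth of vehicle-treated control cultures of the same strain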; details: S. cerevisiae mlh1 strain growth inhibition, hits give high values
Method in brief: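 Steps: expose the defined-mutant yeast strain to compound; expose a parallel culture to vehicle; measure growth; express compound effect as inhibition relative to the vehicle culture.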

[13] = NCI Yeast Anticancer Drug Screen. Data for the sgs1 strain (AID 173);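 note: 0% = growth of vehicle-only control cultures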; details: S. cerevisiae sgs1 mutant, hits give high values
Method in brief: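 Treat defined-mutant yeast with compound; measure growth; calculate inhibition relative to vehicle-treated cells.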

[14] = NCI Yeast Anticancer Drug Screen. Data for the mlh1 rad18 strain (AID 175); details: S. cerevisiae mlh1 rad18 strain growth inhibition, hits give high values
Method in brief: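 Test agents were incubated with a yeast strain of defined genotype (DNA damage repair defect). Inhibition of growth was derived by comparison with vehicle-exposed cultures.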

[15] = NCI Yeast Anticancer Drug Screen. Data for the rad18 strain (AID 177); details: S. cerevisiae rad18 mutant growth inhibition, hits give high values
Method in brief: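 A genetically defined yeast mutant impaired in DNA damage repair was treated with test compounds, then its growth was measured against cultures receiving vehicle alone.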

[16] = NCI Yeast Anticancer Drug Screen. Data for the rad50EPP+ strain (AID 151);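 note: 0% = growth of vehicle-treated control cultures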; details: S. cerevisiae rad50 mutant strain, hits give high values
Method in brief: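 Exposing the rad50EPP+ strain to each compound, growth was compared with vehicle-only cultures to give inhibition.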

[17] = at 5.0 µM (retest, dose inferred, filed as 0.5)
[18] = at 50.0 µM (retest, dose inferred, filed as 5.0)

## C[CH2][Sn]([CH2]C)([O]C(=O)C(N)Cc1ccccc1)[O]C(=O)C(N)Cc1ccccc1 (stereo unspecified)
[1]; at 1.2 µM
  growth inhibition: 1%
[1]; at 3.7 µM
  growth inhibition: -4%
[1]; at 11.0 µM
  growth inhibition: 2%
[1]; at 33.0 µM
  growth inhibition: 14%
[1]; at 100.0 µM
  growth inhibition: 52%
[2]; at 1.2 µM
  growth inhibition: 1%
[2]; at 3.7 µM
  growth inhibition: 1%
[2]; at 11.0 µM
  growth inhibition: 14%
[2]; at 33.0 µM
  growth inhibition: 19%
[2]; at 100.0 µM
  growth inhibition: 54%
[3]; at 1.2 µM
  growth inhibition: 6%
[3]; at 3.7 µM
  growth inhibition: -2%
[3]; at 11.0 µM
  growth inhibition: 1%
[3]; at 33.0 µM
  growth inhibition: 23%
[3]; at 100.0 µM
  growth inhibition: 56%
[4]; at 1.2 µM
  growth inhibition: 10%
[4]; at 3.7 µM
  growth inhibition: 3%
[4]; [17]
  growth inhibition: 19%
[4]; at 11.0 µM
  growth inhibition: 14%
[4]; at 33.0 µM
  growth inhibition: 15%
[4]; [18]
  growth inhibition: 20%
[4]; at 50.0 µM
  growth inhibition: 55.8%
[4]; at 100.0 µM
  growth inhibition: 54%
[5]; at 1.2 µM
  growth inhibition: 3%
[5]; at 3.7 µM
  growth inhibition: 3%
[5]; [17]
  growth inhibition: 19%
[5]; at 11.0 µM
  growth inhibition: 0%
[5]; at 33.0 µM
  growth inhibition: 3%
[5]; [18]
  growth inhibition: 36%
[5]; at 50.0 µM
  growth inhibition: 70.5% (active)
[5]; at 100.0 µM
  growth inhibition: 49%
[6]; at 1.2 µM
  growth inhibition: -23%
[6]; at 3.7 µM
  growth inhibition: -11%
[6]; at 11.0 µM
  growth inhibition: -17%
[6]; at 33.0 µM
  growth inhibition: -13%
[6]; at 100.0 µM
  growth inhibition: 7%
[7]; [17]
  growth inhibition: -21%
[7]; [18]
  growth inhibition: 59%
[7]; at 50.0 µM
  growth inhibition: 16.1%
[8]; at 1.2 µM
  growth inhibition: 4%
[8]; at 3.7 µM
  growth inhibition: -1%
[8]; at 11.0 µM
  growth inhibition: 10%
[8]; at 33.0 µM
  growth inhibition: 14%
[8]; at 100.0 µM
  growth inhibition: 36%
[9]; [17]
  growth inhibition: 17%
[9]; [18]
  growth inhibition: 76% (active)
[9]; at 50.0 µM
  growth inhibition: 61.1%
[10]; at 1.2 µM
  growth inhibition: -23%
[10]; at 3.7 µM
  growth inhibition: -25%
[10]; [17]
  growth inhibition: 2%
[10]; at 11.0 µM
  growth inhibition: -39%
[10]; at 33.0 µM
  growth inhibition: -29%
[10]; [18]
  growth inhibition: 74% (active)
[10]; at 50.0 µM
  growth inhibition: 47.7%
[10]; at 100.0 µM
  growth inhibition: 32%
[11]; at 1.2 µM
  growth inhibition: -15%
[11]; at 3.7 µM
  growth inhibition: -21%
[11]; at 11.0 µM
  growth inhibition: -13%
[11]; at 33.0 µM
  growth inhibition: -2%
[11]; at 100.0 µM
  growth inhibition: 78% (active)
[12]; at 1.2 µM
  growth inhibition: 6%
[12]; at 3.7 µM
  growth inhibition: -2%
[12]; at 11.0 µM
  growth inhibition: 1%
[12]; at 33.0 µM
  growth inhibition: 23%
[12]; at 100.0 µM
  growth inhibition: 56%
[13]; at 1.2 µM
  growth inhibition: -8%
[13]; at 3.7 µM
  growth inhibition: 7%
[13]; at 11.0 µM
  growth inhibition: 4%
[13]; at 33.0 µM
  growth inhibition: 0%
[13]; at 100.0 µM
  growth inhibition: 42%
[14]; [17]
  growth inhibition: 17%
[14]; [18]
  growth inhibition: 23%
[14]; at 50.0 µM
  growth inhibition: -22.9%
[15]; at 1.2 µM
  growth inhibition: 3%
[15]; at 3.7 µM
  growth inhibition: 2%
[15]; at 11.0 µM
  growth inhibition: 6%
[15]; at 33.0 µM
  growth inhibition: 22%
[15]; at 100.0 µM
  growth inhibition: 65%

## O=[N+]([O-])c1cccc2nc3ccccc3c(NCCCn3ccnc3[N+](=O)[O-])c12
[1]; at 1.2 µM
  growth inhibition: 53%
[1]; at 3.7 µM
  growth inhibition: 65%
[1]; at 11.0 µM
  growth inhibition: 86% (active)
[1]; at 33.0 µM
  growth inhibition: 94% (active)
[1]; at 100.0 µM
  growth inhibition: 97% (active)
[16]; at 1.2 µM
  growth inhibition: 24%
[16]; at 3.7 µM
  growth inhibition: 37%
[16]; at 11.0 µM
  growth inhibition: 58%
[16]; at 33.0 µM
  growth inhibition: 83% (active)
[16]; at 100.0 µM
  growth inhibition: 90% (active)
[3]; at 1.2 µM
  growth inhibition: 17%
[3]; at 3.7 µM
  growth inhibition: 28%
[3]; at 11.0 µM
  growth inhibition: 38%
[3]; at 33.0 µM
  growth inhibition: 55%
[3]; at 100.0 µM
  growth inhibition: 82% (active)
[4]; at 1.2 µM
  growth inhibition: 23%
[4]; at 3.7 µM
  growth inhibition: 63%
[4]; [17]
  growth inhibition: 24%
[4]; at 11.0 µM
  growth inhibition: 86% (active)
[4]; at 33.0 µM
  growth inhibition: 94% (active)
[4]; [18]
  growth inhibition: 94% (active)
[4]; at 50.0 µM
  growth inhibition: 80% (active)
[4]; at 100.0 µM
  growth inhibition: 96% (active)
[5]; at 1.2 µM
  growth inhibition: 29%
[5]; at 3.7 µM
  growth inhibition: 55%
[5]; [17]
  growth inhibition: 16%
[5]; at 11.0 µM
  growth inhibition: 88% (active)
[5]; at 33.0 µM
  growth inhibition: 96% (active)
[5]; [18]
  growth inhibition: 98% (active)
[5]; at 50.0 µM
  growth inhibition: 87.5% (active)
[5]; at 100.0 µM
  growth inhibition: 97% (active)
[6]; at 1.2 µM
  growth inhibition: 17%
[6]; at 3.7 µM
  growth inhibition: 73% (active)
[6]; at 11.0 µM
  growth inhibition: 95% (active)
[6]; at 33.0 µM
  growth inhibition: 97% (active)
[6]; at 100.0 µM
  growth inhibition: 98% (active)
[7]; [17]
  growth inhibition: 54%
[7]; [18]
  growth inhibition: 94% (active)
[7]; at 50.0 µM
  growth inhibition: 85% (active)
[8]; at 1.2 µM
  growth inhibition: 5%
[8]; at 3.7 µM
  growth inhibition: 27%
[8]; at 11.0 µM
  growth inhibition: 46%
[8]; at 33.0 µM
  growth inhibition: 82% (active)
[8]; at 100.0 µM
  growth inhibition: 92% (active)
[9]; [17]
  growth inhibition: 52%
[9]; [18]
  growth inhibition: 97% (active)
[9]; at 50.0 µM
  growth inhibition: 87.4% (active)
[10]; at 1.2 µM
  growth inhibition: -15%
[10]; at 3.7 µM
  growth inhibition: -12%
[10]; [17]
  growth inhibition: 11%
[10]; at 11.0 µM
  growth inhibition: 11%
[10]; at 33.0 µM
  growth inhibition: 51%
[10]; [18]
  growth inhibition: 78% (active)
[10]; at 50.0 µM
  growth inhibition: 58.4%
[10]; at 100.0 µM
  growth inhibition: 88% (active)
[11]; at 1.2 µM
  growth inhibition: -16%
[11]; at 3.7 µM
  growth inhibition: -9%
[11]; at 11.0 µM
  growth inhibition: 19%
[11]; at 33.0 µM
  growth inhibition: 74% (active)
[11]; at 100.0 µM
  growth inhibition: 88% (active)
[12]; at 1.2 µM
  growth inhibition: 17%
[12]; at 3.7 µM
  growth inhibition: 33%
[12]; at 11.0 µM
  growth inhibition: 47%
[12]; at 33.0 µM
  growth inhibition: 75% (active)
[12]; at 100.0 µM
  growth inhibition: 92% (active)
[13]; at 1.2 µM
  growth inhibition: 61%
[13]; at 3.7 µM
  growth inhibition: 74% (active)
[13]; at 11.0 µM
  growth inhibition: 85% (active)
[13]; at 33.0 µM
  growth inhibition: 90% (active)
[13]; at 100.0 µM
  growth inhibition: 93% (active)
[14]; [17]
  growth inhibition: 26%
[14]; [18]
  growth inhibition: 98% (active)
[14]; at 50.0 µM
  growth inhibition: 79.2% (active)
[15]; at 1.2 µM
  growth inhibition: 90% (active)
[15]; at 3.7 µM
  growth inhibition: 94% (active)
[15]; at 11.0 µM
  growth inhibition: 95% (active)
[15]; at 33.0 µM
  growth inhibition: 96% (active)
[15]; at 100.0 µM
  growth inhibition: 96% (active)
